Experimental data reported in PubChem BioAssay (EPA / NIEHS).
The source made the active and inactive calls. Rule for the calls: active = hit-call score of the fitted dose curve at least 0.9, where 1 is the maximum; inactive = score below 0.9.

Legend:
Conditions in all cases: mRNA level, 48 h; actives raise or lower the signal
[1] = read-out: Cyclin D2 (CCND2), CCND2 (gene 894); test: LTEA_HepaRG_CCND2: Life Technologies and Expression Analysis (LTEA) Assay for Cyclin D2 (CCND2) using HepaRG (AID 2283449);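 note: CCND2 transcript measured by TaqMan qRT-PCR and normalised to three housekeeping genes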
Outline: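 Chemicals in 0.5% DMSO, eight half-log concentrations from 100 uM top, were applied in duplicate for 48 h to human HepaRG cells in serum-free induction medium. CCND2 mRNA by TaqMan qRT-PCR, normalised to ACTB/GAPDH/POLR2A; bidirectional fit versus DMSO.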

[2] = read-out: Cyclin Dependent Kinase Inhibitor 1A (CDKN1A), CDKN1A (gene 1026); test: LTEA_HepaRG_CDKN1A: Life Technologies and Expression Analysis (LTEA) Assay for Cyclin Dependent Kinase Inhibitor 1A (CDKN1A) using HepaRG (AID 2283450)
Outline: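 HepaRG, 48 h dosing, 8-pt half-log series from 100 uM top, 0.5% DMSO vehicle, duplicates. Readout: TaqMan qRT-PCR of CDKN1A transcript, housekeeping-normalized (ACTB, GAPDH, POLR2A). Up/down curve fit relative to DMSO.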

[3] = read-out: Cyclin D1 (CCND1), CCND1 (gene 595); test: LTEA_HepaRG_CCND1: Life Technologies and Expression Analysis (LTEA) Assay for Cyclin D1 (CCND1) using HepaRG (AID 2283451);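 for AC50: TaqMan qRT-PCR transcript level normalised to ACTB GAPDH and POLR2A housekeeping genes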
Outline: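 qRT-PCR (Fluidigm 96.96 array) read-out of transcript level, housekeeping-normalized (ACTB/GAPDH/POLR2A). HepaRG cells, 48 h chemical exposure, 8-point half-log series from 100 uM, 0.5% DMSO vehicle; gain or loss relative to DMSO baseline.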

[4] = read-out: catalase (CAT), CAT (gene 847); test: LTEA_HepaRG_CAT: Life Technologies and Expression Analysis (LTEA) Assay for catalase (CAT) using HepaRG (AID 2283452)
Outline: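 HepaRG cells in serum-free induction medium, 0.5% DMSO vehicle, exposed 48 h in duplicate over 8 half-log concentrations from 100 uM. CAT mRNA measured by qRT-PCR, normalized to ACTB, GAPDH, POLR2A; bidirectional fit versus DMSO.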

[5] = read-out: flavin-containing dimethylaniline monooxygenases 3 (FMO3), FMO3 (gene 2328); test: LTEA_HepaRG_FMO3: Life Technologies and Expression Analysis (LTEA) Assay for flavin-containing dimethylaniline monooxygenases 3 (FMO3) using HepaRG (AID 2283453)
Outline: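 Differentiated HepaRG cells in serum-free induction medium, exposed 48 h in duplicate to 8 half-log concentrations up to 100 uM in 0.5% DMSO. FMO3 mRNA by qRT-PCR, normalized to ACTB, GAPDH, POLR2A; bidirectional fit vs DMSO.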

[6] = read-out: Cytochrome P450 (CYP1A1), CYP1A1 (gene 1543); test: LTEA_HepaRG_CYP1A1: Life Technologies and Expression Analysis (LTEA) Assay for Cytochrome P450 (CYP1A1) using HepaRG (AID 2283454)
Outline: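 qRT-PCR read-out: CYP1A1 transcript normalized to three housekeeping genes, fitted bidirectionally against 0.5% DMSO vehicle baseline. Human HepaRG cells, 48 h chemical exposure, 8-point half-log series topping at 100 uM.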

[7] = read-out: CFLAR gene, CFLAR (gene 8837); test: LTEA_HepaRG_CFLAR: Life Technologies and Expression Analysis (LTEA) Assay for CFLAR gene using HepaRG (AID 2283455)
Outline: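 Differentiated HepaRG cells in serum-free induction medium were exposed 48 h in duplicate to eight half-log concentrations up to 100 uM in 0.5% DMSO; mRNA measured by TaqMan qRT-PCR, normalized to ACTB, GAPDH, POLR2A; bidirectional fitting versus DMSO.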

[8] = read-out: Forkhead box O1 (FOXO1), FOXO1 (gene 2308); test: LTEA_HepaRG_FOXO1: Life Technologies and Expression Analysis (LTEA) Assay for Forkhead box O1 (FOXO1) using HepaRG (AID 2283456)
Outline: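 Differentiated HepaRG cells, in serum-free induction medium with 0.5% DMSO, exposed 48 h in duplicate to 8-point half-log series from 100 uM. FOXO1 mRNA measured by TaqMan qRT-PCR, normalized to ACTB, GAPDH, POLR2A; bidirectional fit versus DMSO.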

[9] = read-out: growth arrest and DNA damage 45 (GADD45A), GADD45A (gene 1647); test: LTEA_HepaRG_GADD45A: Life Technologies and Expression Analysis (LTEA) Assay for growth arrest and DNA damage 45 (GADD45A) using HepaRG (AID 2283458)
Outline: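 Cells plated and cultured 48 h, switched to serum-free induction medium, then dosed for 48 h (100 uM top, half-log dilutions, 0.5% DMSO). RNA was isolated and transcript measured by Fluidigm qRT-PCR.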

[10] = read-out: Forkhead box O3 (FOXO3), FOXO3 (gene 2309); test: LTEA_HepaRG_FOXO3: Life Technologies and Expression Analysis (LTEA) Assay for Forkhead box O3 (FOXO3) using HepaRG (AID 2283459)
Outline: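 Differentiated human HepaRG cells, 48 h post-plating, exposed in duplicate for 48 h in serum-free induction medium; 8-point half-log series from 100 uM in 0.5% DMSO. FOXO3 mRNA by TaqMan qRT-PCR, normalized to ACTB/GAPDH/POLR2A; bidirectional fit versus DMSO.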

[11] = read-out: ABC Transporter (ABCB1), ABCB1 (gene 5243); test: LTEA_HepaRG_ABCB1: Life Technologies and Expression Analysis (LTEA) Assay for ABC Transporter (ABCB1) using HepaRG (AID 2283460)
Outline: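 HepaRG cells exposed in duplicate for 48 h in serum-free induction medium to eight half-log concentrations up to 100 uM in 0.5% DMSO. ABCB1 mRNA quantified by qRT-PCR, normalised to ACTB, GAPDH and POLR2A; fitted bidirectionally versus DMSO.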

[12] = read-out: growth arrest and DNA damage 45 (GADD45B), GADD45B (gene 4616); test: LTEA_HepaRG_GADD45B: Life Technologies and Expression Analysis (LTEA) Assay for growth arrest and DNA damage 45 (GADD45B) using HepaRG (AID 2283461)
Outline: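 qRT-PCR read-out (Fluidigm TaqMan, housekeeping-normalized) of mRNA change in human HepaRG cells after 48 h chemical exposure; 8-point curve, top 100 uM, half-log steps, 0.5% DMSO vehicle; gain or loss fitted relative to DMSO baseline.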

[13] = read-out: ABC Transporter (ABCC3), ABCC3 (gene 8714); test: LTEA_HepaRG_ABCC3: Life Technologies and Expression Analysis (LTEA) Assay for ABC Transporter (ABCC3) using HepaRG (AID 2283462)
Outline: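 qRT-PCR read-out of ABCC3 transcript, normalized to three housekeeping genes (ACTB, GAPDH, POLR2A), after 48 h chemical exposure of human HepaRG cells. Eight half-log concentrations, highest 100 uM, in 0.5% DMSO; gain or loss fitted relative to DMSO baseline.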

[14] = read-out: ABC Transporter (ABCB11), ABCB11 (gene 8647); test: LTEA_HepaRG_ABCB11: Life Technologies and Expression Analysis (LTEA) Assay for ABC Transporter (ABCB11) using HepaRG (AID 2283463)
Outline: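 Differentiated human HepaRG cells in serum-free induction medium, dosed in duplicate for 48 h. Eight-point half-log series from 100 uM in 0.5% DMSO; ABCB11 mRNA by qRT-PCR, normalized to ACTB, GAPDH, POLR2A, fitted bidirectionally versus DMSO.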

[15] = read-out: ABC Transporter (ABCC2), ABCC2 (gene 1244); test: LTEA_HepaRG_ABCC2: Life Technologies and Expression Analysis (LTEA) Assay for ABC Transporter (ABCC2) using HepaRG (AID 2283464)
Outline: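 qRT-PCR (TaqMan, Fluidigm array) read-out of ABCC2 mRNA, normalized to three housekeeping genes. Differentiated HepaRG cells were treated 48 h in serum-free induction medium with 8-point half-log series from 100 uM in 0.5% DMSO; curves fitted bidirectionally relative to DMSO.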

[16] = read-out: Broad substrate specificity ATP-binding cassette transporter ABCG2 (Homo sapiens) (UniProt Q9UNQ0); test: LTEA_HepaRG_ABCG2: Life Technologies and Expression Analysis (LTEA) Assay for ABC Transporter (ABCG2) using HepaRG (AID 2283465)
Outline: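 Differentiated HepaRG cells were exposed for 48 h in serum-free induction medium to 8 half-log concentrations, top 100 uM, in 0.5% DMSO. ABCG2 mRNA was measured by qRT-PCR, normalized to ACTB, GAPDH and POLR2A, with bidirectional fitting versus DMSO.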

[17] = read-out: ATP-citrate lyase (ACLY), ACLY (gene 47); test: LTEA_HepaRG_ACLY: Life Technologies and Expression Analysis (LTEA) Assay for ATP-citrate lyase (ACLY) using HepaRG (AID 2283466)
Outline: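 Differentiated HepaRG cells exposed 48 h in serum-free induction medium to eight half-log concentrations up to 100 uM in 0.5% DMSO, duplicates. Transcript measured by Fluidigm TaqMan qRT-PCR, normalized to ACTB, GAPDH, POLR2A; bidirectional fit versus DMSO.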

[18] = read-out: Peroxisomal acyl-coenzyme A oxidase 1 (ACOX1) gene, ACOX1 (gene 51); test: LTEA_HepaRG_ACOX1: Life Technologies and Expression Analysis (LTEA) Assay for Peroxisomal acyl-coenzyme A oxidase 1 (ACOX1) gene using HepaRG (AID 2283467)
Outline: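 HepaRG cells, plated 48 h then switched to serum-free induction medium, were exposed in duplicate for 48 h to 8-point half-log concentrations up to 100 uM in 0.5% DMSO. ACOX1 mRNA was measured by qRT-PCR, normalized to ACTB/GAPDH/POLR2A, and fitted bidirectionally versus DMSO.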

[19] = read-out: Alkaline Phosphatase, Placental (ALPP) gene, ALPP (gene 250); test: LTEA_HepaRG_ALPP: Life Technologies and Expression Analysis (LTEA) Assay for Alkaline Phosphatase, Placental (ALPP) gene using HepaRG (AID 2283468)
Outline: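 qRT-PCR readout of ALPP mRNA (Fluidigm TaqMan), normalized to ACTB/GAPDH/POLR2A, after 48 h chemical exposure of HepaRG cells; 8-point half-log series, top 100 uM, 0.5% DMSO vehicle. Bidirectional curve fit versus DMSO baseline.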

Measured: AC50

Broad substrate specificity ATP-binding cassette transporter ABCG2 (Homo sapiens), sequence (Q9UNQ0 whole entry, looked up): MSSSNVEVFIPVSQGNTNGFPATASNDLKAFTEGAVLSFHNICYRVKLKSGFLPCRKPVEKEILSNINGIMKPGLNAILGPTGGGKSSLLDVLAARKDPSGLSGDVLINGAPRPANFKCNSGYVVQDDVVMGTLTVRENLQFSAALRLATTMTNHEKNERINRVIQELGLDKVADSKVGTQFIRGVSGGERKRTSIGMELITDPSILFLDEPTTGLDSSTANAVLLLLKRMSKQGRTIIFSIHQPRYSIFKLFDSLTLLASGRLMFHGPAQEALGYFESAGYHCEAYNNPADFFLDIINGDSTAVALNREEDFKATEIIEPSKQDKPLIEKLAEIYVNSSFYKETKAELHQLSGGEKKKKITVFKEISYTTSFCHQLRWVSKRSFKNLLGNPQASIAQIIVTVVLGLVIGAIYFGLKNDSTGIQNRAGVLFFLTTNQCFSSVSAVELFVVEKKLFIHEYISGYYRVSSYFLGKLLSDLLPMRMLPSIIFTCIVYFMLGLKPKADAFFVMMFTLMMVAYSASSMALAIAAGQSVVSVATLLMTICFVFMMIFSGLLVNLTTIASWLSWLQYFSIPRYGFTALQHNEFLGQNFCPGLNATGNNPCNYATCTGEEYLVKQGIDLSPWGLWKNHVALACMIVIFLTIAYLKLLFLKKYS

NC(=O)Cn1c(=O)cc(CCN2CCN(c3nccc4sccc34)CC2)c2ccc(F)cc21
active: [2] 50 µM | [6] 10.1 µM | [8] 50 µM | [11] 36.6 µM | [13] 78.1 µM | [19] 50 µM
inactive: all other assays above

CCCCCCOCCO
active: [6] 50 µM
inactive: all other assays above

Cc1ccc2ncccc2c1
active: [6] 50 µM
inactive: all other assays above

c1cc(-c2ccncc2)ccn1
active: [6] 50 µM
not listed: [14]
inactive: all other assays above

Clc1cc(Cl)c(Cl)cc1Cl
active: [6] 50 µM
inactive: all other assays above

CC1=C(/C=C/C(C)=C/C=C/C(C)=C/CO)C(C)(C)CCC1
active: [6] 64.1 µM | [11] 52.2 µM | [15] 52.2 µM | [16] 52.2 µM
inactive: all other assays above

O=C(OCCCCCOC(=O)c1ccccc1)c1ccccc1
active: [1] 2.48 µM | [3] 2.78 µM | [5] 503 nM | [6] 1.18 µM | [7] 228 nM | [8] 1.19 µM | [9] 2.13 µM | [10] 140 nM | [11] 0.27 µM | [13] 12.7 µM | [14] 572 nM | [16] 0.773 µM | [17] 50 µM | [19] 1.46 µM
inactive: [2] | [4] | [12] | [18]
